Screening results as filed in PubChem BioAssay.
AMA1 RON2 block: AMA1-RON2 (P. falciparum) interaction inhibition. AlphaScreen AMA1-biotinylated RON2 peptide binding. Potency, µM (highest dose often 58.2 µM), for the others: at the top dose activity change, negative = inhibition, actives largely listed as inhibitors. actives 0.2% (n = 360,000);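 further: potency means the concentration at half of the fitted maximal effect; 0% = vehicle wells and -100% = peptide control; nearly all actives have a fitted effect of over 45% in size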
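AMA1 (3D7) with his tag at 25 nM final met compounds first, then biotinylated RON2 peptide at 25 nM; detection used donor plus acceptor beads, 10 µg/mL apiece, read by AlphaScreen after 30 min at room temperature.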
AmpC inh no detg: blocks E. coli AmpC beta-lactamase in detergent-free assay. AmpC nitrocefin hydrolysis, absorbance 480 nm, 0.0001% Triton. P00811. AID 485341. Potency, µM (doses to about 57.1 µM), for the others: top-dose activity change, negative = inhibition, hits mostly inhibitors. actives 0.52% (n = 330,000);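 further: potency means the concentration at half of the fitted maximal effect; plate controls were no compound for no effect and no enzyme for full effect; nearly all actives have a fitted effect of over 20% in size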
Target sequence (P00811 whole entry, looked up): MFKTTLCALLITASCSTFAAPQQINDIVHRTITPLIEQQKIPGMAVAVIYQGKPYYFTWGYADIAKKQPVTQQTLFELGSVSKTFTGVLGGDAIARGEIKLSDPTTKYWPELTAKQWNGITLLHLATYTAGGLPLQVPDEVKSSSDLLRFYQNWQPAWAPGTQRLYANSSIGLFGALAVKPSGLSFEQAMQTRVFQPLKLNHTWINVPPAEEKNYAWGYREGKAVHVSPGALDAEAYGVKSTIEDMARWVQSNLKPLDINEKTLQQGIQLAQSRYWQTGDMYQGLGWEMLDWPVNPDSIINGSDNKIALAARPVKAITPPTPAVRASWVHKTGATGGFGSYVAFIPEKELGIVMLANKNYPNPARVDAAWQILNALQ
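AmpC (5.3 nM in the dispensed reagent) in 20 mM phosphate pH 7.0 with 0.01% (detergent screen) or 0.0001% Triton X-100 was preincubated with compounds for 15 min at room temperature. Nitrocefin was then added from an 800 uM solution, and hydrolysis was followed at 480 nm.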
Vaccinia Venus: vaccinia inhibition (Venus reporter) | Vaccinia virus Venus reporter expression, fluorescence | Potency, µM (titrated, usually from 36.5 µM), inactives show at the highest dose activity change, negative = inhibition, usual class: inhibitors | actives 0.46% (n = 330,000) | AID 720580; calls by dose curve; tested in A549 cells; further: potency means the concentration at half of the fitted maximal effect; on the % scale 0 is the no-effect control and ±100 the full control effect; nearly all actives have a fitted effect of over 30% in size
Vaccinia mCherry: vaccinia inhibition (mCherry reporter); Vaccinia virus mCherry reporter infection, fluorescence; actives 0.63% (n = 310,000); Potency, µM (doses to about 36.5 µM), inactives show at the top dose activity change, negative = inhibition, usual class: inhibitors; calls by dose curve; tested in A549 cells; further: potency means the concentration at half of the fitted maximal effect; on the % scale 0 is the no-effect control and ±100 the full control effect; nearly all actives have a fitted effect of over 35% in size
AmpC detergent: blocks E. coli AmpC beta-lactamase in detergent assay; AID 485294; Potency, µM (titrated, usually from 114 µM), for inactives: at the highest dose activity change, negative = inhibition, actives largely listed as inhibitors; actives 0.041% (n = 370,000); AmpC hydrolysis of nitrocefin, absorbance 480 nm, 0.01% Triton; P00811;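 further: potency means the concentration at half of the fitted maximal effect; 0% = no-compound wells and -100% = no-enzyme wells; nearly all actives have a fitted effect of over 25% in size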
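20 mM phosphate pH 7.0 + 0.01% (detergent screen) or 0.0001% Triton X-100; 5.3 nM AmpC reagent; cpd preinc 15 min RT; nitrocefin (800 uM stock) to start; A480 q20 s × 4 min; Activity was normalised to no-enzyme and no-compound control wells.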
SARS PLpro yeast-1: blocks SARS-CoV papain-like protease in a yeast assay. S. cerevisiae expressing SARS-CoV PLpro, growth rescue. Potency, µM (highest dose often 32.9 µM), for the others: at the highest dose activity, positive = growth rescue, most hits filed as activators. actives 0.19% (n = 330,000); calls by dose curve; further: potency means the concentration at half of the fitted maximal effect; 0% is about no effect; nearly all actives have a fitted effect of over 55% in size
SARS PLpro yeast-2: Inhibits SARS-CoV PLP in yeast, hit validation | yeast expressing SARS-CoV PLpro, growth phenotype rescue | calls only | actives 19% (n = 1,000) | shares compounds with SARS PLpro yeast-1; call rule not given here
* marks the source's active call; other numbers are inactive results; i = inactive; ? = inconclusive; / = not tested or not shown; + = active, no number; ! = not confirmed by another sample; [ ] = remark or other dose. Shown are actives, neighbours in structure and some others; about 1.3% of the full set was active somewhere. Unless noted, the call rests on the fitted dose curve; in most records, active means well fitted curve in the direction sought with a large enough effect; inconclusive means small, poorly fitted or top-dose-only effect, or another doubt; inactive means no such curve, though single readings can be large; an effect the other way counts as inactive or inconclusive.

SMILES | AMA1 RON2 block | AmpC inh no detg | Vaccinia Venus | Vaccinia mCherry | AmpC detergent | SARS PLpro yeast-1 | SARS PLpro yeast-2
CC(C)Oc1ccc(Cn2c(-c3ccco3)n[nH]c2=S)cc1 | 48% | -22% | ? | 28µM* | 4% | 22µM* | i
Cc1cc(=O)[nH]c(N/N=C/c2c(O)n(-c3ccccc3)c(=O)c3ccccc23)n1 | 39% | -22% | -6% | 0% | ? | ? | i
Cc1csc(CN(C)C(=O)c2sc3ncnc(NCC4CCCO4)c3c2C)n1 (stereo not given) | / | / | -2% | i | / | / | /
COc1ccc(Cn2c(O)c(/C=N/NC(=O)c3ccccc3O)c(=O)[nH]c2=O)cc1 | 66% | -53% | 5% | -2% | -6% | 10µM* | i
Cc1cc(NC(=O)CSc2nc3cc(Cl)ccc3o2)no1 | 36% | 1% | 3% | -8% | -2% | 0% | /
CCSc1nnc(NC(=O)C(Cc2ccccc2)n2cccc2)s1 (stereo not given) | 1% | -24% | -11% | 21% | -16% | ? | i
CCOC(=O)c1nn(-c2ccc(Cl)cc2)c2nc(Nc3ccccc3)cc(=O)n12 | 5% | 29% | -14% | / | -2% | ? | i
O=C(N/N=C/c1c(O)n(Cc2ccccc2)c(=O)[nH]c1=O)c1ccccc1O | 35% | -37% | 15% | 36% | -12% | 10µM* | i
O=C(Nc1nnc(C2CC2)o1)c1ccc(S(=O)(=O)N2CCc3ccccc3C2)cc1 | 82% | -25% | -17% | -4% | ? | ? | ?
CCOC(=O)/C(C(=O)Nc1ccccc1Cl)=C1/NC(C)(C)Cc2ccccc21 | 10% | 1% | -1% | -14% | 1% | 1% | /
Cc1cc(/C=C(\C#N)C(=O)NC2CCCCCC2)c(C)[nH]1 | -1%[2.32 µM] | -40% | -9% | -1% | ? | 13µM* | i
CC(C)C(=O)Nc1cccc(C(=O)Nc2nnc(C(C)(C)C)s2)c1 | 7% | -12% | -8% | / | -7% | ? | i
COc1cccc(CNC(=O)Cn2ncc3c4ccccc4n(C)c3c2=O)c1 | / | / | 4% | -7% | 0% | / | /
Cc1c(C(=O)NC(=S)Nc2ccccc2N2CCCC2)cccc1[N+](=O)[O-] | 7%[2.32 µM] | -39% | -15% | -23% | 0% | 7.1µM* | +
COC(=O)[C@]1(C)CC[C@@]2(C)CC[C@@]3(C)C4=CCc5c(cc(O)c(O)c5C)[C@]4(C)CC[C@@]3(C)C2C1 (stereo not given in full) | / | / | 2% | 20% | / | / | /
Cc1ccc(C(=O)N/N=C/c2ccc([N+](=O)[O-])s2)cc1 | -24% | -40% | ? | -12%[1.46 µM] | -16% | -11% | /
CC#CC[N+](C)(C)CCCCCCCCCC | 4% | 45% | -9% | i | 1% | -1% | /
O=[N+]([O-])c1ccc(/C=N/N2CCN(c3ccncc3S(=O)(=O)N3CCCCC3)CC2)cc1 | 1% | -29% | -16% | -19% | ? | 3.2µM* | i
COc1cccc(-c2ccc3ncnc(NCc4cccs4)c3c2)c1 | / | ? | 0% | i | ? | 7.1µM*! | i
Cc1cc(/C=C(\C#N)C(=O)NC2CC2)c(C)[nH]1 | 7% | -10% | -14% | -17% | -15% | 5% | /
COc1cc(-c2cc(C)c3cccc(OC)c3n2)cc2c1OCCN(C(=O)CCn1nc(C)cc1C)C2 | / | / | -10% | -20% | / | / | /
COc1ccc(CN2CCCC(n3cc(C(=O)NC4CCCC4)nn3)C2)c2ccccc12 (stereo not given) | / | / | -19% | i | / | / | /
O=C(NCc1ccco1)c1ccc(Cl)c(S(=O)(=O)N2CCc3ccccc32)c1 | -15% | -11% | -23% | ? | -14% | ? | i
COc1cccc(CN2C(=O)NC(C)(C3CCN(Cc4cc(F)cc(F)c4)CC3)C2=O)c1OC (stereo not given) | / | / | -16% | i | / | / | /
Cc1ccc2[nH]c(=S)cc(C)c2c1 | 29% | -24% | / | / | ? | 22µM* | +
SMILES | AMA1 RON2 block | AmpC inh no detg | Vaccinia Venus | Vaccinia mCherry | AmpC detergent | SARS PLpro yeast-1 | SARS PLpro yeast-2
Cc1c(C(=O)NCCc2ccncc2)cnn1-c1nccc(-c2ccccc2C(F)(F)F)n1 | / | / | -11% | -25% | / | / | /
Cc1ccnc2ccc3ccccc3c12 | / | / | -31% | -12% | / | / | /
Cc1cnc(-n2ncc(C(=O)N(CCO)C(C)C)c2-c2cccs2)nc1-c1ccc(F)cc1 | / | / | -16% | -18% | / | / | /
C[C@@H]1C[C@H]2[C@@H]3CCC4=CC(=O)C=C[C@]4(C)[C@@]3(F)[C@@H](O)C[C@]2(C)[C@H]1C(=O)CO | -2% | 22% | -13% | i | 0% | 10µM* | i
CCOc1ccccc1Nc1nnc(SCc2nnc(-c3cc(OC)c(OC)c(OC)c3)o2)s1 | -9% | 96% | ? | ? | -13% | ? | i
COc1ccc(OCCC(=O)NC2=NCCS2)cc1 | 1% | 1% | / | / | 1% | -10% | /
COC(=O)CSc1nnc(-c2ccc(S(=O)(=O)N3CCCC3)cc2)o1 | -5% | -6% | -4% | 6% | 1% | -4% | /
CN(CCNC(=O)Cn1c(=O)sc2ccccc21)Cc1ccccc1 | -1% | -4% | -9% | -6% | ? | ? | i
CCOc1ccc(S(=O)(=O)NCCC(=O)NCCOc2ccccc2)cc1 | 1% | -11% | 0% | -2% | -10% | ? | i
CCNC(=S)Nc1ccc(C)c(Cl)c1 | -14% | -12% | -18% | -8% | 5% | ? | +
CC(C)Nc1nc(-c2ccccn2)nc(-c2ccccc2)c1C#N | 1% | -10% | -8% | -18% | ? | 3% | /
CCCC(C(=O)O)N1C(=O)/C(=C/c2cccn2C)SC1=S (stereo not given) | -2% | 0% | 9% | -5% | 1% | ? | i
CCOc1ccc(C(=O)CC(=O)C(=O)NCCc2ccc(OC)c(OC)c2)cc1 | 28% | 28% | -8% | -16% | 2% | 20µM* | ?
OCCCc1nc2n(n1)C(c1cccs1)C=C(c1ccc(Br)cc1)N2 (stereo not given) | / | 116% | / | / | -12% | -18% | /
COC(=O)c1cc(C(=O)Nc2nc3ccccc3[nH]2)cc([N+](=O)[O-])c1 | 53% | -47% | -5% | -7% | -8% | 19% | /
CCOC(=O)/C(C#N)=C\c1cn(C)c2ccccc12 | -13% | 6% | -5% | -3% | -4% | -1% | /
Cc1ccc(NC(=S)/N=C(\N)Nc2nc(C)c3ccccc3n2)cc1C | 7%[2.32 µM] | -9% | -23% | -12% | 7% | 10µM* | +
CCCN(CCC)S(=O)(=O)c1ccc(NS(C)(=O)=O)cc1 | -5% | -18% | -10% | -12% | -5% | 5% | /
CCS(=O)(=O)Nc1cc(C(=O)N2CCC[C@H]2CO)c2c(c1)nc(-c1ccccc1)n2C | / | / | -4% | -4% | / | / | /
